# Assay outcomes from PubChem BioAssay.
# GLP1R ag: qHTS of GLP-1 Receptor Agonists. Glucagon-like peptide 1 receptor (Homo sapiens), P43220. HEK293 GLP-1R CRE-luciferase, luminescence, 4-6 h; cells express a hypersensitive GLP-1R form. Potency, µM (titrated, usually from 45.6 µM), for the others: at the top dose activation, usual class: activators. 380,000 compounds, 0.007% hits. AID 624172, 2012; further: % of control where 0% means no effect
# GLP1R inv ag: qHTS of GLP-1 Receptor Inverse Agonists (Inhibition Mode). Glucagon-like peptide 1 receptor (Homo sapiens), P43220. HEK293 GLP-1R CRE-luciferase, luminescence, 24 h; GLP-1R form is constitutively active. Potency, µM (titrated, usually from 38.3 µM), inactives show at the highest dose activity change, negative = inhibition, usual class: inhibitors. 410,000 compounds, 1.6% hits. AID 624417, 2012; further: on the % scale 0 is the no-effect control and ±100 the full control effect; nearly all actives have a fitted effect of over 55% in size
#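 Inverse agonism was detected as reduced cAMP-driven luciferase luminescence after 24 h compound treatment. The cells were HEK293 clones expressing constitutively active human GLP-1R with the reporter. Reporter-only and GPR119 cell lines served as counterscreen controls.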
# PTHR1 ag: qHTS for PTHR1 Agonists: Primary Screen | 410,000 compounds, 0.075% hits | Potency, µM (top dose mostly 115 µM), without a hit: at the top dose activation, hits mostly activators | Parathyroid hormone/parathyroid hormone-related peptide receptor (Homo sapiens), Q03431 | HEK293 GP2 PTHR1 cells, GloSensor cAMP luminescence, 1 h; further: nearly all actives have a fitted effect of over 55% in size
# Target sequence (Q03431 whole entry, looked up): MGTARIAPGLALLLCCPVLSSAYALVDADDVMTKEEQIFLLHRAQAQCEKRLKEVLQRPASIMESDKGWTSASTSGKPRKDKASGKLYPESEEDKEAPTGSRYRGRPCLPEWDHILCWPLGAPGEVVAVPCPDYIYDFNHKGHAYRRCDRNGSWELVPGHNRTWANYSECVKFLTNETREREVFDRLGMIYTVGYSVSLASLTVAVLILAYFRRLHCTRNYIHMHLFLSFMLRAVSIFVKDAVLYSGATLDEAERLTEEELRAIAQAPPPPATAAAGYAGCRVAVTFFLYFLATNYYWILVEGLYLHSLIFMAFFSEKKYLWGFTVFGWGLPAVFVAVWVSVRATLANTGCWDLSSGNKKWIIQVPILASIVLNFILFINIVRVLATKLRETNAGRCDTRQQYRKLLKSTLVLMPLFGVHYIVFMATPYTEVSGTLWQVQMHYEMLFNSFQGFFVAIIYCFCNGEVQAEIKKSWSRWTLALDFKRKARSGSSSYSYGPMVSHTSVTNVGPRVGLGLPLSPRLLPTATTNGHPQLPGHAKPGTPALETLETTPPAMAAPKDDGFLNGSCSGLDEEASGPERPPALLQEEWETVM
#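 HEK-293-derived GP2 cells expressing PTHR1 and a GloSensor cAMP reporter, 3,000/well, plated overnight, given luciferin plus IBMX (each 0.5 mM as added) for 1 h at 37 °C, then compound for 1 h at 37 °C. Luminescence was read after 15 min at room temperature.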
# GLP1R cytotox: qHTS of GLP-1 Receptor Inverse Agonists: Cytotox Screen; HEK293 cAMP-luciferase reporter cells, luminescence, 24 h; Potency, µM (highest dose often 38.3 µM), for inactives: top-dose activity change, negative = inhibition, actives largely listed as inhibitors; 410,000 compounds, 0.13% hits;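 further: loss of luciferase light is scored as toxicity; on the % scale 0 is the no-effect control and ±100 the full control effect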
#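 Luminescence readout: signal drop marks cytotoxicity. Plated cells grew 12 h at 37 °C, 5% CO2, received 23 nL compound for 24 h, then got luciferase reagent, read after 12 min at RT.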
# Starred values were filed as active, the others as inactive; i = inactive; ? = inconclusive; . = no result given; [ ] = dose if it differs, or a comment. In the library only some 1.7% were active in any assay of this set; here they are far more common. The call rests on the fitted dose curve; in most records, active means well fitted curve in the direction sought with a large enough effect; inconclusive means small, poorly fitted or top-dose-only effect, or another doubt; inactive means no such curve, though single readings can be large; an effect the other way counts as inactive or inconclusive. Potency means the concentration at half of the fitted maximal effect.
SMILES,GLP1R ag,GLP1R inv ag,PTHR1 ag,GLP1R cytotox
CC(=O)c1ccc(NC(=S)NC(NC(=O)c2ccco2)C(Cl)(Cl)Cl)cc1 (centres undefined),-17%,5µM*,-11%,-7%
CCOC(=O)CCc1ccc(NC(=O)/C=C/c2ccc([N+](=O)[O-])o2)cc1,5%,?,-39%,11µM*
CCN(CC(=O)Nc1cc(S(=O)(=O)N2CCCCC2)ccc1C)Cc1ccccc1,5%,6.3µM*,-11%,2%
O=C(NC12CC3CC(CC(C3)C1)C2)c1cc(F)c(F)cc1Cl,-3%,10µM*,-38%,-1%
C[C@H]1CN([C@@H](C)CO)C(=O)c2cccc(NC(=O)Nc3ccc(C(F)(F)F)cc3)c2O[C@H]1CN(C)C,-4%,10µM*,20%,18%
COc1ccccc1OCc1nnc(-c2ccccc2)o1,.,10%,i,1%
COc1cc(CNC(C)(C)CO)cc(Br)c1OCc1ccc(Cl)cc1Cl,-27%,?,i,-14%
COc1cc(C2Oc3ccccc3C=C2[N+](=O)[O-])cc(OC)c1OC (centres undefined),-17%,11µM*,-64%,-21%
CCc1ccc(NCc2cc3cc4c(cc3n(CC(=O)Nc3ccc(Cl)cc3)c2=O)OCO4)cc1,-6%,4%,-24%,5%
O=C(Nc1ccc(Br)cc1F)c1ccc2nc(CCc3ccccc3)oc2c1,.,-7%,-14%,5%
COc1ccc(Cl)cc1NC(=O)CN(C)C(C)C(=O)NC(=O)NC1CCCCC1 (centres undefined),-15%,3.2µM*,-15%,?
CSc1cccc(NC(=S)N(CCC(C)C)C2CCN(C(C)=O)CC2)c1,9%,?,i,-1%
CCNC(=O)CC1C(=O)N(c2ccccc2)C(=O)N1CCC(C)C (centres undefined),-14%,15%,-22%[57.5 µM],-3%
Cc1cc(C)c(S(=O)(=O)NCCc2sc3nc(-c4ccc(F)cc4)nn3c2C)c(C)c1,.,?,-40%,-9%
O=C(Nc1cccc(Cl)c1)C1=Cc2cc(Cl)ccc2OC1,-20%,10µM*,-81%[57.5 µM],-22%
CCN(CC)S(=O)(=O)c1ccc2oc(C(=O)NCc3ccc(F)cc3)c(C)c2c1,11%,3.5µM*,-58%[57.5 µM],-2%
O=C(CSc1nc(-c2ccccc2)no1)N1CCCCC1,.,10%,-16%,-1%
COc1cccc(C2CC(c3c(-c4ccccc4)c4cc(Cl)ccc4[nH]c3=O)=NN2S(C)(=O)=O)c1OC (centres undefined),-18%,?,i,-4%
CCN(CC(=O)NCc1ccc(Cl)cc1)C(=O)CSc1ccc(Br)cc1,0%,6.3µM*,-42%,4%
C[C@@H](C(=O)O)c1ccc(C2CCCCC2)c2ccccc12,-1%,.,.,.
CCCCC(=O)Nc1cccc(-c2nc3ccccc3s2)c1,.,?,-16%,-4%
COc1ccc(CCNC(=O)c2ccc3c(c2)N(Cc2ccc(F)cc2)C(=O)c2ccccc2S3(=O)=O)cc1OC,.,-3%,28%,-24%
CCCCN1CC(c2nc3ccccc3n2CCCCOc2cc(C)cc(C)c2)CC1=O (centres undefined),.,10µM*,-21%,-11%
COc1cc(Br)cc(/C=N/NC(=O)Cc2ccc(C(F)(F)F)cc2[N+](=O)[O-])c1O,2%,?,0%,0.5µM*
CC(C)C(c1nnnn1Cc1ccccc1)N1CCN(Cc2ccc3c(c2)OCO3)CC1 (centres undefined),5%,8.9µM*,-11%,23%
SMILES,GLP1R ag,GLP1R inv ag,PTHR1 ag,GLP1R cytotox
O=C(NCCn1cc(SCc2ccc(F)cc2)c2ccccc21)c1cccs1,-12%,?,-36%,-15%
CCN(CC)CCN1C(=O)c2ccccc2NC1c1ccc(F)cc1 (centres undefined),5%,0%,18%[57.5 µM],25%
Cc1cc(C)c(S(=O)(=O)Nc2ccc(-c3ccc(N4CCC(C)CC4)nn3)cc2)cc1C,.,?,-6%,-17%
Cc1ccc(C(C)C)cc1OCC(=O)NC1CCCCCCC1,2%,11µM*,-38%,29%
CCOc1ccccc1C(=O)N1CC(=O)Nc2ccc(C)cc2C1c1ccccc1 (centres undefined),.,-12%,-7%,-12%
O=C(C(c1ccccc1)c1ccccc1)N1CCCc2ccccc21,1%,5µM*,i,-8%
Cc1cc(C)n(C(C)CC(=O)Nc2ccc(C)c(F)c2)n1 (centres undefined),.,-21%,-21%,3%
Cc1ccc(N/N=C2\CCS(=O)(=O)c3sccc32)cc1,15%,4µM*,-15%,-28%
COc1ccccc1N1CCN(c2nc(-c3ccc(C)cc3)nc3ccccc23)CC1,.,?,-76%,-15%
COc1ccc(/C=N\NC(=O)c2ccccc2F)cc1COc1ccc(F)cc1F,?,?,-19%,?
CCN(C(=O)c1ccccc1F)c1nc(-c2ccc(OC)cc2)cs1,-1%,?,-30%,-6%
COc1ccc(C(OCC(O)CNCCc2ccccc2)c2ccc(OC)cc2)cc1 (centres undefined),7%,?,i,?
CC(C)(C)OC(=O)[C@H](Cc1ccccc1)NC(=O)c1nc[nH]c1C(=O)N1CCN(C(=O)OC(C)(C)C)CC1,-3%,4.5µM*,i,-8%
C=Cc1ccc(Cn2c(C(=O)O)c(CNC3CCCCC3)c3ccc(OC)cc32)cc1,2%,14%,-23%,-15%
Cc1ccc2nc(C3CCCN3Cc3nc(CCC(C)C)no3)[nH]c2c1 (centres undefined),-4%,7.1µM*,-5%,3%
Cc1onc(-c2c(F)cccc2Cl)c1C(=O)OCC(=O)c1c[nH]c2ccccc12,9%,8.9µM*,i,-1%
COc1ccc(N2CCN(C(=O)NC34CC5CC(CC(C5)C3)C4)CC2)cc1,-3%,7.9µM*,-33%,-21%
Cc1ccc(C(C(=O)NC2CCCC2)N(C(=O)Cc2cccs2)c2ccc3c(c2)OCCO3)cc1 (centres undefined),-1%,10µM*,i,-27%
CC1CCN(C(c2cccs2)c2nnnn2Cc2ccccc2)CC1 (centres undefined),-4%,10µM*,-6%,0%
O=C(N[C@@H](Cc1ccccc1)C(=O)N1CCC2(CC1)NCCc1[nH]cnc12)c1cccc(Br)c1,8%,10µM*,i,-22%
Cc1nc2c(-c3ccc(F)cc3)c(C)nn2c(C)c1CCC(=O)NC(C)CCc1ccco1 (centres undefined),-1%,7.1µM*,-17%,14%
CC1Cc2cc(S(=O)(=O)CCC(=O)Nc3ccc(OC(F)(F)F)cc3)ccc2N1C(=O)C1CC1 (centres undefined),.,?,-35%,-5%
CCOC(=O)c1ccc(NC(=O)CC2C(=O)N(c3ccc(F)cc3)C(=O)N2Cc2cccnc2)cc1 (centres undefined),.,-17%,-2%,-3%
